Sampled rows, rich in hits. Any-hit rate of the full collection: about 1.1%.
Yp Topo-I inh: inhibitors of Yersinia pestis topoisomerase I | Y. pestis Topo-I cleavage product accumulation, plate reader | hit rate 0.064% among 360,000 | activity, % at 10 µM; in the data active means activity above about 50%, passing the limit was not always enough; inconclusive means no clear call, values can overlap the other calls
BioA inh: BioA (M. tuberculosis) enzyme inhibition; inhibition, % at 9.99 µM; hit rate 0.096% among 360,000; purified M. tuberculosis BioA enzyme, plate reader; AID 602481; in the data active means inhibition above about 40%; inconclusive means no clear call, values can overlap the other calls
RecA splice inh: Mtb RecA intein splicing inhibition. hit rate 0.75% among 290,000. cell-free RecA intein splicing, fluorescence. inhibition, % (test concentration not listed). P9WHJ3; in the data active means inhibition above about 30%; inconclusive means no clear call, values can overlap the other calls
Target sequence (P9WHJ3 whole entry, looked up, canonical isoform): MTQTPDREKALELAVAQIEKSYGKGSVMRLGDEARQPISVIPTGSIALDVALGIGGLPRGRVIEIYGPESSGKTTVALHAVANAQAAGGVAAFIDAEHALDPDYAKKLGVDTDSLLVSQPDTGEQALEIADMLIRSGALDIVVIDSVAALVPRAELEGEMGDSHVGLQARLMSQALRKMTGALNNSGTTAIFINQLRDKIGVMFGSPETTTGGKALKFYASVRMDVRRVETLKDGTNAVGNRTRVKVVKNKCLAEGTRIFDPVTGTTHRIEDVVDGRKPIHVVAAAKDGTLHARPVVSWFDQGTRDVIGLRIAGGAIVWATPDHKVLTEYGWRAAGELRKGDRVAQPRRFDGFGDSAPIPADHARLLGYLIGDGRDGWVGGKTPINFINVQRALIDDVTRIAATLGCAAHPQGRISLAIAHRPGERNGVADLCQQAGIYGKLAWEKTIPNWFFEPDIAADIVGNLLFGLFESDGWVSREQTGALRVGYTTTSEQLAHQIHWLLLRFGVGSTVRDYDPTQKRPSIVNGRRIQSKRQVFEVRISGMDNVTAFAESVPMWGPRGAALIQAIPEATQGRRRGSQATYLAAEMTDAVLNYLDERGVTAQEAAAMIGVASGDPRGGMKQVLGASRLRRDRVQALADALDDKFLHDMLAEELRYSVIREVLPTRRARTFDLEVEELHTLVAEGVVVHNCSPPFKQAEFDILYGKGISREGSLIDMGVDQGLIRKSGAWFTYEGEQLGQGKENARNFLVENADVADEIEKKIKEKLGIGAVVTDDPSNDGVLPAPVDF
Mtb betalactam: beta-lactam sensitization of Mtb H37Rv; M. tuberculosis H37Rv growth with meropenem, percent inhibition; inhibition, % at 25 µM; hit rate 0.27% among 330,000;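 further: growth measured after seven days incubation then overnight dye step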
BJeLR lethal: kills HRASV12-expressing BJeLR cells; BJeLR (HRASV12) viability, CellTiter-Glo ATP luminescence, 48 h; inhibition, % (no concentration beside the values); hit rate 0.17% among 300,000; in the data active means inhibition above about 50%; inconclusive means no clear call, values can overlap the other calls
CCHF vOTU inh: CCHFV vOTU protease inhibition; Pep-AMC fluorescence; inhibition, % at 11.5 µM; hit rate 0.55% among 370,000; AID 651958; in the data active means inhibition above about 30%
GFP chromo cs: counter-screen: blocks GFP chromophore formation | shares compounds with RecA splice inh | cell-free GFP chromophore formation, fluorescence | EC50, µM | hit rate 83% among 2,100
Numbers stand for hits; 0 = inactive; ? = inconclusive; - = no result shown. Unless noted, how the calls were made is not given here.

SMILES	Yp Topo-I inh	BioA inh	RecA splice inh	Mtb betalactam	BJeLR lethal	CCHF vOTU inh	GFP chromo cs
O=c1oc2cc(Oc3c([N+](=O)[O-])cc(C(F)(F)F)cc3[N+](=O)[O-])ccc2c2c1CCCC2	0	0	41	0	0	0	0.96
Cc1[nH]c2ccccc2c1C(=O)CN1CCN(C/C=C/c2ccccc2)CC1	0	0	0	0	0	0	-
Nc1c2c(nc3ccccc13)CCCC2	0	0	0	0	0	0	-
Cc1ccc(SCc2[nH]nc3c2C(c2ccc(C)o2)C(C#N)=C(N)O3)cc1 (stereo unspecified)	0	0	36.5	?	-	0	0
CS(=O)(=O)c1ncc(Cl)c(C(=O)Nc2ccc(OC(F)F)cc2)n1	0	0	79	0	0	-	11
COC(=O)CS(=O)(=O)c1nnc([C@H](Cc2ccccc2)NC(=O)OC(C)(C)C)o1	0	-	68.7	0	0	0	14.5
O=C1c2ccccc2-n2c1nc1ccccc1c2=O	0	0	71.3	0	0	0	1.32
CCOC(=O)C1=C(C)NC(SCc2cc(=O)[nH][nH]2)=C(C#N)C1c1cccs1 (stereo unspecified)	0	0	69.9	0	0	0	20.4
COc1ccc(Cc2c3cc(OC)c(OC)cc3cc[n+]2C)cc1OC	0	0	0	0	0	-	-
O=C(Nc1cc(S(=O)(=O)N2CCOCC2)ccc1O)c1ccc(NS(=O)(=O)c2ccc(Cl)s2)cc1	0	-	0	0	0	0	-
COc1cc(C2C(C#N)=C(N)Oc3cc(C)oc(=O)c32)ccc1OC(=O)N1CCOCC1 (stereo unspecified)	0	0	0	0	0	0	-
Nc1nc(-c2ccc(Br)cc2)c(S(=O)(=O)c2ccccc2)s1	0	0	80.6	0	0	0	0
CC(=O)N(CN1C(=O)c2ccccc2C1=O)c1cccc(C)c1	0	0	0	0	0	0	-
O=C(NCc1ccco1)/C(=C/c1ccc(C(F)(F)F)cc1)c1nc2ccccc2[nH]1	0	-	0	0	0	0	-
COc1ccc(N/N=C(\C#N)C(=N)SCc2ccccc2)cc1	0	-	55.2	-	0	0	24.1
CCCNC(=O)[C@H]1[C@H](CO)[C@H]2Cn3c(ccc(/C=C/c4ccccc4)c3=O)[C@@H]1N2C(=O)c1ccccc1	-	0	-	-	-	-	-
Cc1[nH][nH]c(=O)c1C(c1c(C)[nH][nH]c1=O)c1cn(Cc2ccc(F)cc2)c2ccccc12	0	0	-	0	-	-	-
CO[C@H](CN(C)S(=O)(=O)c1ccc(Cl)cc1)[C@H](C)CN(C(=O)Nc1ccccc1F)[C@H](C)CO	-	0	-	-	-	-	-
O=C(O)c1ccc(N2C(=O)/C(=C/c3ccc(-c4ccc([N+](=O)[O-])cc4)o3)C=C2c2ccccc2)cc1	0	-	32.2	0	0	-	0
C[C@H](CO)N1C[C@H](C)[C@@H](CN(C)S(=O)(=O)c2ccccc2)Oc2cc(C#Cc3ccncc3)ccc2S1(=O)=O	-	0	-	-	-	-	-
COc1cccc(CNC(=O)C[C@@H]2CC[C@H](NC(C)=O)[C@@H](CO)O2)c1	-	0	-	-	-	-	-
Oc1ccc(N=Cc2ccc(-c3cccs3)s2)cc1	0	0	45	0	0	0	0
Cc1ccccc1S(=O)(=O)NCC[C@H]1CC[C@H](NS(=O)(=O)c2ccccc2C)[C@@H](CO)O1	-	0	-	-	-	-	-
Cc1cccc(C)c1NC(=O)c1nc(S(=O)(=O)Cc2ccccc2)ncc1Cl	0	0	36	0	0	0	17
COc1ccc(C(=O)Nc2ccc(O)c3ccccc23)cc1OC	0	0	98	0	0	0	15
SMILES	Yp Topo-I inh	BioA inh	RecA splice inh	Mtb betalactam	BJeLR lethal	CCHF vOTU inh	GFP chromo cs
O=C(CSc1c2c(nc3cc(Cl)ccc13)CCCC2)NCc1ccco1	0	0	30.1	0	0	0	0
C[C@@H]1CN([C@H](C)CO)S(=O)(=O)c2ccc(-c3ccc(F)cc3)cc2O[C@@H]1CN(C)S(C)(=O)=O	-	0	-	-	-	-	-
O=S(=O)(CCSc1nc2ccccc2s1)c1nc2ccccc2s1	0	0	78.1	0	0	0	3.65
COc1ccc(C(=O)C2C(c3ccc(-c4ccccc4[N+](=O)[O-])o3)NC(=O)NC2(O)C(F)(F)F)cc1 (stereo unspecified)	0	-	64.5	0	0	0	32.3
CCOc1ccc(N2C(=O)/C(=C\c3ccc(O)c(OC)c3)S(=O)(=O)C2c2cccc([N+](=O)[O-])c2)cc1 (stereo unspecified)	0	0	88	0	0	0	2.5
CNC[C@@H]1Oc2c(cccc2N(C)C)C(=O)N([C@H](C)CO)C[C@H]1C	-	0	-	-	-	-	-
CCOC(=O)c1ccc([N+](=O)[O-])c(CS(=O)(=O)c2ccc(Cl)cc2)c1	0	0	0	0	0	0	-
CS(=O)(=O)N1[C@H](C#N)[C@H](c2ccccc2)[C@@H]1CO	-	0	-	-	-	-	-
O=[N+]([O-])c1cc2cccnc2c2ncccc12	0	0	-	0	0	0	-
CCCNC(=O)N1[C@H](CN(C)C(C)=O)[C@H](c2ccc(C3=CCCC3)cc2)[C@@H]1CO	-	0	-	-	-	-	-
CCN(CC)CCN1C(=O)c2cccc3cc(N)cc(c23)C1=O	0	0	46	0	0	0	0.42
CCOC(=O)c1c(NC(=O)CSc2nnc(-c3c[nH]c4ccccc34)n2CCOC)sc2c1CCCC2	0	0	31.7	0	0	0	0
COc1ccc(C(C(=O)NC2CCCCC2)N(C(=O)CCl)c2cccc(Cl)c2)cc1 (stereo unspecified)	0	0	58.7	0	119.0	0	?
Cn1c(=O)c([N+](=O)[O-])c(Cl)c2ccccc21	0	-	55.6	-	0	0	10.5
CCCC#Cc1cnc2c(c1)C(=O)N([C@@H](C)CO)C[C@@H](C)[C@@H](CN(C)S(=O)(=O)c1ccccc1)O2	-	0	-	-	-	-	-
O=c1[nH]c(N2CCOCC2)cc2ccccc12	0	0	69.0	0	0	0	23.9
COc1ccc(NC(=O)/C(Cl)=C(/Cl)S(=O)(=O)Cc2ccc(C)cc2)cn1	0	0	89.3	-	0	-	6.67
C[C@@H]1CN([C@H](C)CO)C(=O)c2cccc(NC(=O)c3ccc(-c4nccs4)cc3)c2O[C@H]1CN(C)C(=O)Nc1ccccc1	-	0	-	-	-	-	-
C[C@@H]1CCCCO[C@@H](CN(C)C(=O)C2CCCCC2)[C@H](C)CN([C@@H](C)CO)C(=O)c2cc(NS(=O)(=O)c3cn(C)cn3)ccc2O1	-	0	-	-	-	-	-
Cc1cc(C)nc(SC2=CS(=O)(=O)c3ccccc32)n1	0	0	0	0	0	0	-
c1cncc(CNc2ncnc3sc4c(c23)CCCC4)c1	0	-	36.5	0	0	0	0
O=C(C[C@H]1CC[C@@H](NC(=O)NC2CCCC2)[C@@H](CO)O1)NCc1ccc(F)cc1	-	0	-	-	-	-	-
Cc1ccc(NC(=O)C(=Cc2ccc(C(=O)O)cc2)C(=O)Nc2ccc(C)cc2C)c(C)c1	0	-	82.6	0	0	-	7.58

Source: PubChem BioAssay
